Screening data (PubChem)
Hits are enriched below; roughly 19% of the tested compounds scored in any of these assays.
KB-3-1 cytotox: qHTS assay for MDR1-selective chemotherapeutics: Primary screen using the parental adenocarcinoma cell KB-3-1; Potency, µM (series often up to 46.1 µM), hits mostly cytotoxic; 1.4% of 400,000 active; KB-3-1 viability, CellTiter-Glo ATP luminescence, 72 h; also: nearly all actives have a fitted effect of over 60% in size
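Multi-concentration cytotoxicity screen in KB-3-1 cells grown in DMEM lacking phenol red with 10% FBS. After 72 h at 37 °C with compound, ATP-dependent luminescence was recorded.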
HT1080 IDH1KD tx: qHTS for induction of synthetic lethality in tumor cells producing 2HG: qHTS for the HT-1080-IDH1KD cell line. HT-1080 IDH1 knockdown viability, ATP luminescence, 48 h. Potency, µM (highest dose often 46.1 µM), for inactives: at the top dose activity, negative = toxicity, hits mostly cytotoxic. 2% of 360,000 active. AID 686971, 2013;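 also: 0% = DMSO wells and -100% = cell-free medium wells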
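CellTiter-Glo luminescence after 48 h compound exposure at 37 degrees C of IDH1-knockdown HT-1080 cells in 5% FBS RPMI. %Activity scaled between DMSO wells and cell-free media wells, with curves fitted and assigned curve classes.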
TDP1 cell CPT: qHTS for Inhibitors of human tyrosyl-DNA phosphodiesterase 1 (TDP1): qHTS in cells in presence of CPT | chicken DT40 Tdp1-/-;hTDP1 cells + 20 nM CPT, ATP luminescence, 48 h | AID 686979, 2013 | 12% of 420,000 active | Potency, µM (doses to about 46.2 µM), for inactives: top-dose activity change, negative = growth inhibition, actives largely listed as inhibitors; also: nearly all actives have a fitted effect of over 55% in size
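Chicken DT40 Tdp1-/- cells stably complemented with human TDP1 were seeded at 400 cells/well in medium containing 20 nM camptothecin, exposed to pin-transferred compounds, and grown at 37 °C for at least 48 hr. Viability was read as ATP luminescence.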
TDP1 cell noCPT: qHTS for Inhibitors of human tyrosyl-DNA phosphodiesterase 1 (TDP1): qHTS in cells in absence of CPT; DT40 Tdp1-/- hTDP1 cells, no CPT, ATP luminescence, 48 h; Potency, µM (series often up to 46.2 µM), without a hit: top-dose activity change, negative = growth inhibition, actives largely listed as inhibitors; 15% of 420,000 active; also: nearly all actives have a fitted effect of over 55% in size
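Chicken DT40 Tdp1-/- cells stably complemented with human TDP1 were seeded at 400 cells/well with DMSO in place of 20 nM camptothecin. After compound pinning, cells grew at least 48 hr at 37 °C; viability read by CellTiter-Glo luminescence.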
KB-V1 cytotox: qHTS assay for MDR1-selective chemotherapeutics: Primary screen using the drug-selected MDR subline cells KB-V1; Potency, µM (doses to about 46.1 µM), actives largely listed as cytotoxic; KB-V1 MDR cells viability, CellTiter-Glo, 72 h; 3.4% of 400,000 active; also: nearly all actives have a fitted effect of over 60% in size
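qHTS viability screen in drug-selected KB-V1 MDR cells: 72 h compound treatment at 37 degrees C, ATP luminescence end point.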
HT1080-NT tox: qHTS for induction of synthetic lethality in tumor cells producing 2HG: qHTS for the HT-1080-NT fibrosarcoma cell line | Potency, µM (doses to about 46.1 µM), for the others: top-dose activity, negative = less viability, usual class: cytotoxic | HT-1080-NT fibrosarcoma viability, CellTiter-Glo ATP luminescence, 48 h | 1.6% of 360,000 active;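 also: NT is the 2HG producing partner of a matched IDH1 knockdown line; 0% = DMSO-treated cells and -100% = media-only wells without cells; nearly all actives have a fitted effect of over 55% in size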
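Viability by CellTiter-Glo luminescence after 48 h compound exposure at 37C of HT-1080-NT cells (750/well, RPMI, 5% FBS). % activity scaled between DMSO wells and medium-only wells, then curve-fitted and categorized by curve class.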
Starred values were filed as active, the others as inactive; i = inactive; ? = inconclusive; / = no result given; ! = not confirmed by another sample; [ ] = another dose, or the depositor's remark. Calls follow the shape of the dose curve; as a rule, active = well fitted curve in the direction sought with a large enough effect; inconclusive = small, poorly fitted or top-dose-only effect, or another doubt; inactive = no such curve, though single readings can be large; an effect the other way counts as inactive or inconclusive. Unless noted, % is scaled to controls: 0 for no effect and ±100 for the full control effect; potency is read from the fitted curve at half-maximal effect.

SMILES	KB-3-1 cytotox	HT1080 IDH1KD tx	TDP1 cell CPT	TDP1 cell noCPT	KB-V1 cytotox	HT1080-NT tox
CCOC(=O)N1CCN(C(=O)CNC(=O)c2ccc(Br)o2)CC1	i	2%	-18%	?	i	-11%
CCn1cc(C(=O)NCc2ccco2)c(=O)c2cc(S(=O)(=O)N3CCCCCC3)ccc21	21µM*	?	21µM*	?	i	15µM*
CC(C)c1ccc(NC(=O)c2ccc(NS(C)(=O)=O)cc2)cc1	i	-25%	2.9µM*	4.6µM*	i	?
COc1ccccc1N(C)S(=O)(=O)c1ccc(C(=O)OCC(=O)N(C(C)C)C(C)C)cc1	i	5%	-24%	-28%	i	-2%
CCCN(CCC)CCNC(=O)c1cc2c(-c3ccccc3F)nn(C)c2s1	i	?	?	?	?	-24%
COc1cccc(NC(=O)c2cc3c(=O)n4ccccc4nc3n(CC(C)C)c2=N)c1	i	7%	6.5µM*	5.8µM*	i	-1%
O=C(CN1N=C(c2ccccc2)CCC1=O)NCc1ccccc1	i	15%	16%	-3%	i	14%
Cn1ncc2nc(SCC(=O)Nc3ccc(Br)cc3F)n(Cc3ccccc3)c(=O)c21	i	/	?	?	i	/
Cc1ccc2nc(N(CCCN(C)C)C(=O)c3ccc(S(=O)(=O)N4CCCCCC4)cc3)sc2c1	?	18µM*	?	?	i	?
COc1ccc(/C=C(\NC(=O)c2cccs2)C(=O)Nc2cccc3ccccc23)cc1OC	i	-13%	?	18µM*	i	0%
COc1ccc(N2CCN(C(=O)CN3C(=O)CSc4c3c(C)nn4-c3ccccc3)CC2)cc1	i	/	?	?	i	/
Fc1cccc(-c2nnn3c2nc(Cl)c2ccccc23)c1	i	?	2.6µM*	2.6µM*	i	-11%
CC(C)C1C(=O)Nc2ccc(S(=O)(=O)NCCc3ccc(Cl)cc3)cc21 (stereo unspecified)	i	/	?	23µM*	i	/
Cc1ccc(OCC(=O)N/N=C/C=C/c2ccco2)c(Br)c1	i	?	18µM*	?	i	-4%
CN(C)CCCNc1nc2cc(-c3ccccc3CO)sc2c(=O)n1C	i	29%	-16%	-2%	i	25%
COc1ccc(CCNC(=O)C(CC(C)C)N2Cc3ccccc3C2=O)c(OC)c1OC (stereo unspecified)	i	/	?	?	i	/
Cc1cc(=O)n(CC(=O)Nc2ccc([N+](=O)[O-])cc2)c(-n2nc(C)cc2C)n1	i	/	18µM*	21µM*	?	/
CCC(=O)Nc1ccccc1-c1nc2ccccc2n(C(CC)C(=O)Nc2cccc(C(C)=O)c2)c1=O (stereo unspecified)	i	/	?	?	i	/
Cc1ccc(OCCCCn2c(CCNC(=O)C3CCCCC3)nc3ccccc32)cc1	i	/	?	16µM*	i	/
COc1ccc(OC)c(S(=O)(=O)Nc2ccc3c(c2)C(=O)OC3)c1	i	21µM*	12µM*	8.2µM*	i	18µM*
COc1ccc(OC)c(/C=C/C(=O)Nc2ccc(C(=O)OCCC(C)C)cc2)c1	i	/	18µM*	18µM*	i	/
Cc1ccc(C(=O)NC(C#N)=C(Cl)Cl)cc1	?	21µM*	?	2.3µM*	i	6.5µM*
N#Cc1c(NC(=O)CSc2ncn[nH]2)sc2c1CCCCC2	i	?	-15%	-25%	4.1µM*	?
CCCC1/C(=N/O)CC(c2ccccc2)NC1c1ccccc1 (stereo unspecified)	i	?	?	4.1µM*	?	?
CCN(CC)c1cc2c(cc1F)c(=O)c(S(=O)(=O)c1ccc(C)cc1)cn2Cc1ccc(F)cc1	i	/	?	?	i	/
SMILES	KB-3-1 cytotox	HT1080 IDH1KD tx	TDP1 cell CPT	TDP1 cell noCPT	KB-V1 cytotox	HT1080-NT tox
COc1ccc(C(=O)NCC(c2cccs2)N2CCOCC2)cc1OC (stereo unspecified)	i	11%	6%	19%	i	14%
CC(=O)c1c(C)[nH]c(C(=O)COc2cc(C)ccc2C(C)C)c1C	i	?	8.2µM*	4.6µM*	i	-20%
C/C=C/C1=CC(=O)C[C@H](c2ccc(Cl)cc2)C1	i	8%	?	?	i	0%
CC1CCN(C(=O)/C=C/c2ccc(C(C)(C)C)cc2)CC1	i	1%	?	21µM*	?	7%
Cc1ccc(Cl)cc1NS(=O)(=O)c1ccccc1	i	-21%	-6%	?	i	-8%
CN(C)c1ccc(NC(=O)CCN2CCN(c3ccccn3)CC2)cc1	i	2%	-23%	-15%	i	5%
Cc1ccc(S(=O)(=O)Nc2ccc(C(=O)NCCCn3ccnc3)cc2)cc1[N+](=O)[O-]	i	7%	-2%	28%	i	6%
O=C(Nc1ccc(Cl)cc1)Nc1nnc(CSc2ccc(Cl)cc2)s1	?	30%	4.6µM*	2.6µM*	?	17%
COc1ccc(C=O)cc1Cn1c(C)cc(C)c(C#N)c1=O	?	7%	16µM*	16µM*	i	18%
Nc1nnc2cc(Cl)ccc2n1	i	-7%	?	-23%	i	-24%
CCC(C)NCCOCCOc1ccc(Cl)cc1Br (stereo unspecified)	i	?	?	?	i	21µM*
CCOC(=O)C1=C(N)Oc2ccc3ccccc3c2C1c1ccc(O)cc1 (stereo unspecified)	i	-17%	?	?	i	-6%
O=C(NCc1ccccc1Cl)c1ccc(CSCc2ccccc2Cl)o1	i	/	16µM*	21µM*	i	/
CCN(CC)C(=O)c1sc2c(c1C)c(=O)n(-c1ccc(C)c(C)c1)c(=O)n2CC(=O)Nc1ccc(OC)cc1OC	i	/	?	?	?	/
Cc1c(NC(=O)c2nn3c(c2Br)NC(c2ccccc2)CC3C(F)(F)F)c(=O)n(-c2ccccc2)n1C (stereo unspecified)	i	22%	-2%	-24%	16µM*	11%
